According to PubChem BioAssay AID435006 (Sanford-Burnham Center for Chemical Genomics, 2010):
Among all 1,300 compounds or so, about 1,100 (85%) were called active. No stated cut-off is given here; in the data, active means inhibition above about 48%; inactive means the rest. The set was probably picked from earlier hits. These entries were drawn from the full list.

experiment: NALP3 inhibitors retested in yeast, confirmation, luminescence, single concentration (AID 435006); conditions: yeast expressing human NALP3, luminescence; at 10 µM; stronger effect = higher value

inhibition, active:
N#Cc1nc(Cc2ccccc2)oc1NCCc1ccccc1 48.6%
Cc1ccc(OCc2nc3ccccc3n2C)cc1 78.3%
COc1cc(N2C(=O)CSC2=S)cc(OC)c1OC 58.7%
CC(C)n1c(COc2ccccc2)nc2ccccc21 70%
CCSc1nc2sc3c(c2c(=O)n1-c1ccc(C)cc1)CCN(C)C3 69.4%
O=C(Nc1ccccc1Cl)/C(Cl)=C(\Cl)S(=O)c1ccccc1 (centres undefined) 64.3%
O=[N+]([O-])/C=C/c1ccc2c(ccn2Cc2ccccc2)c1 78.7%
CC(=O)[C@@]12O[C@@H]1C[C@H]1[C@@H]3CC[C@H]4C[C@@H](O)CC[C@]4(C)[C@H]3CC[C@@]12C 71.5%
CCCNc1ncnc2sc(C)c(C)c12 60.5%
Cc1cc(C)c(/C=C2\C(=O)Nc3ccccc32)[nH]1 51.8%
Nc1c(-c2cccc(Cl)c2)cnn1-c1cccc([N+](=O)[O-])c1 61.2%
Oc1c(Cl)cc(Cl)c(Cl)c1Cc1c(O)c(Cl)cc(Cl)c1Cl 99%
Fc1ccccc1-c1cc2cc3c(cc2cn1)OCO3 51.1%
O=C(NCc1ccc2c(c1)OCO2)c1c(O)nc2sccn2c1=O 75.2%
Cc1ccc(CSc2nsc(C)c2C#N)cc1 56.3%
CC(=NCc1ccc2c(c1)OCO2)C1=C(O)c2ccccc2C1=O 67.5%
O=C(CCCN1C(=O)/C(=C\c2ccco2)SC1=S)Nc1cccc2ccccc12 52.9%
Oc1ccc(Br)cc1/C=N/Nc1ccccn1 66.3%
Cc1ccnc(Nc2nc3ccccc3s2)n1 73%
O=C(Oc1c(-c2ccco2)oc2ccccc2c1=O)c1cccnc1 78.3%
O=C(Nc1ccccc1)c1cc2ccccc2[nH]1 73.6%
COc1ccccc1OCc1nc2ccccc2s1 47.1%
CC1(C)CCSC(/C=C/c2ccccc2)=N1 87.4%
CCc1cc(C(=O)Nc2nnc(C3CC3)s2)sc1C 60.8%
Cn1c(=O)c(C(=O)Nc2ncccn2)c(O)c2ccccc21 60.5%
Cc1ccc2cccc(S(=O)(=O)N3CCN(c4ccccc4F)CC3)c2n1 65.9%
O=C(Nc1ccc2oc(-c3ccccc3F)nc2c1)c1ccco1 82.2%
Cc1cc(C)nc(NC(=O)Nc2ccccc2C(F)(F)F)n1 68.8%
Cc1ccc(O)c(NC(=O)c2cc(-c3ccco3)on2)c1 76%
O=C1C=C(c2ccc(Cl)cc2)C(=O)N1Nc1ccccc1 55%
O=C(CC(O)(C(F)(F)F)C(F)(F)F)Nc1ccc(Cl)c(Cl)c1 97.9%
CN=C1C=C/C(=N/N=c2\ccn(O)cc2C)C=C1C 57.2%
C[C@@H]1C[C@@H]2O[C@H]2/C=C\C=C\C(=O)Cc2c(Cl)c(O)cc(O)c2C(=O)O1 72.4%
O=C1CSC(=S)N1c1ccc(O)cc1 83.8%
Cc1cc(C(=O)COc2ccc(Br)cc2F)c(C)n1C1CC1 54.5%
COc1ccccc1C(=O)Nc1ccc(NC(=O)c2ccco2)c(C)c1 60.8%
Cn1c(=NC(=O)c2ccco2)sc2cccc(F)c21 60.5%
Cc1ccc(-c2nn(C(C)(C)C)c3ncnc(N)c23)cc1 86.7%
Cc1cccc(NC(=S)NC(=O)c2ccc(Br)o2)c1 63.5%
O=[N+]([O-])c1c(NCCO)cc(Sc2nc3ccccc3s2)c2nonc12 62.6%
CC(C)(c1ccccc1)c1ccc(OCCN)cc1 71.8%
CC(C)Sc1ncnc2c1cnn2-c1ccccc1 48.7%
CCCN(CC1CC1)C(=S)NC(=O)c1ccccc1Br 47.1%
O=C(COc1ccccc1F)Nc1nc(-c2ccccn2)cs1 55.5%
CN(C)c1ccnc2sc(C(=O)c3ccccc3)c(N)c12 68%
CCc1noc(C)c1C(=O)Nc1nc2ccc(OC)cc2s1 78.5%
CC(C)C(=O)N1CCN(CCN=CC2=C(O)CC(c3ccco3)CC2=O)CC1 (centres undefined) 74.3%
O=C(CSc1ncnc2c1oc1ccccc12)NC1CCCC1 67.6%
CCCCCCC12CCC(C(=O)O)(CC1)CC2 66.8%
O=[N+]([O-])c1cccc(/C=N/Nc2ncc(Br)cn2)c1 72.2%
Cc1ccc(OCc2nc(C#N)c(N3CCCC3)o2)cc1 48.9%

inhibition, inactive:
COc1ccc(OCc2nnc3n2N=C(c2ccccc2)C(CC(=O)O)S3)cc1 (centres undefined) 16.8%
COCCCNC(=O)/C=C/c1ccc(OCc2c(F)cccc2Cl)cc1 27.1%
Cc1c(C(=O)N2CCCc3ccccc32)oc2ccccc12 47.6%
CC1CC2=C(CC1/C=N/NC(N)=S)C(C)(C)CCC2 (centres undefined) -1.3%
CCOC(=O)c1c(C)[nH]c(C(=O)COc2ccc3c(c2)OCO3)c1C 47%
O=C(CSc1ccc(-c2ccc(-n3cccn3)cc2)nn1)Nc1ccc([N+](=O)[O-])cc1 41%
CC(C)C(=O)Nc1ccc2c(c1)oc1ccccc12 2.95%
N#Cc1nc(COc2ccc(Cl)cc2)oc1N1CCCC1 30.3%
O=C(Nc1ccc(Oc2ccccc2)cc1)c1ccco1 44.5%
COc1cccc(/C=N/Nc2cc(C)nc(-c3ccccc3O)n2)c1O 25.5%
CCN(CC)c1ccc(/C=N/Nc2nc(C)cc(C)n2)c(O)c1 40.4%
CCCc1nc2c(c(=O)c3ccccc3n2C)c(=O)n1C1CCCCCC1 30.2%
Cc1csc(NC(=S)Nc2cccc(Cl)c2)n1 -12%
